# Measured values reported in PubChem BioAssay (NCI).
# The panel holds about 79,000 compounds, 15% with a hit somewhere; the sample as a whole holds those more often. Activity calls are given as the source filed them. Rule as the data show it: active = growth inhibition above about 70%; inactive = the rest.
# Assay: NCI Yeast Anticancer Drug Screen. Data for the mlh1 rad18 strain (AID 175)
# Conditions: S. cerevisiae mlh1 rad18 strain growth inhibition, stronger effect = higher value; at 50.0 µM unless noted
# How it was run: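 Genetically defined yeast (DNA repair-deficient) exposed to compounds; growth inhibition determined relative to vehicle.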
row,Compound,growth inhibition
1,Cc1cc(Cl)ccc1OCC(=O)NCCO,12% (inactive)
2,CN(C)c1ccc(/C=C2\C(=O)/C(=C\c3ccc(N(C)C)cc3)c3ccccc32)cc1,2.95% (inactive)
3,COc1cccc(C(c2ccccc2)C(CC(=O)O)CC(=O)O)c1 (centres undefined),-16.5% (inactive)
4,C=C(C)C(C(=O)OCC)C(=O)OCC,-4.85% (inactive)
